About 79,000 compounds went through this panel and 15% of them were active in at least one assay; those are over-represented in the sample as a whole. No stated cut-off is given here; in the data, active means growth inhibition above about 70%; inactive means the rest.
What was measured:
[1] = NCI Yeast Anticancer Drug Screen. Data for the rad50 strain (AID 155);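 further: 0% = growth of vehicle-only cultures of the same strain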; conditions: S. cerevisiae rad50 strain growth inhibition; at 50.0 µM; stronger effect = higher value
Method in brief: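 Growth of the mutant yeast was measured after compound exposure and referenced to vehicle-treated cultures.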

[2] = NCI Yeast Anticancer Drug Screen. Data for the mec2-1 strain (AID 157); conditions: S. cerevisiae mec2-1 strain, at 50.0 µM, stronger effect = higher value
Method in brief: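 Compounds were applied to mec2-1 yeast cells. Their growth was then compared with that of vehicle-treated cultures to give growth inhibition.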

[3] = NCI Yeast Anticancer Drug Screen. Data for the sgs1 mgt1 strain (AID 161);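 further: 0% = growth of cultures given vehicle only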; conditions: S. cerevisiae sgs1 mgt1 strain, at 50.0 µM, stronger effect = higher value
Method in brief: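 Yeast cells carrying a defined DNA-repair defect were exposed to test compounds. Growth inhibition was measured relative to vehicle-treated controls.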

[4] = NCI Yeast Anticancer Drug Screen. Data for the cln2 rad14 strain (AID 165);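 further: 0% = growth equal to vehicle treated cultures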; conditions: S. cerevisiae cln2 rad14 strain, at 50.0 µM, stronger effect = higher value
Method in brief: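 Strain: cln2 rad14 yeast, altered in cell cycle control and DNA damage repair. Read-out: growth inhibition vs vehicle.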

[5] = NCI Yeast Anticancer Drug Screen. Data for the bub3 strain (AID 167); conditions: S. cerevisiae bub3 mutant strain, at 50.0 µM, stronger effect = higher value
Method in brief: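 Whole-cell yeast assay. The mutant strain was incubated with compounds, and growth inhibition was determined by comparison with vehicle-treated cells.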

[6] = NCI Yeast Anticancer Drug Screen. Data for the mlh1 rad18 strain (AID 175); conditions: S. cerevisiae mlh1 rad18 strain growth inhibition; at 50.0 µM; stronger effect = higher value
Method in brief: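 A repair-deficient yeast strain is exposed to test compound, and growth is scored relative to vehicle-treated controls.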

Measured: growth inhibition

FC(F)(F)c1ccc(Cl)c(NC2=NCCCS2)c1
inactive: [1] -7.85% | [2] -0.35% | [3] 2.15% | [4] 2.05% | [5] 0.4% | [6] -3.6%

Cc1nc2ccccc2c(=O)n1-c1ccccc1F
inactive: [1] -10.6% | [2] -30.2% | [3] -19.8% | [4] 4.8% | [5] -20.9% | [6] -29.8%

O=C(O)c1ccc(CI)cc1
inactive: [1] -9.6% | [2] -11.9% | [3] 6% | [4] 9% | [5] 15.2% | [6] -16.9%

C=CCNC(=O)C(Br)C(C)C (centres undefined)
inactive: [1] -9.8% | [2] -40.8% | [3] -10.6% | [4] 22.9% | [5] -26.9% | [6] -8.2%

Cc1cc(O)c2c(c1)OC(C)(C)C1=C2CC(C)CC1 (centres undefined)
inactive: [1] -6.4% | [2] 10.8% | [3] -1.05% | [4] -52.8% | [5] -16.1% | [6] -21.9%

O=C1c2ccccc2C(=O)c2ccccc21
inactive: [1] 37% | [2] 5.25% | [3] 1.95% | [4] -29.4% | [5] 25.5% | [6] 47.5%

Nc1ccc(C(=O)O)c([As](O)O)c1
inactive: [1] -6.95% | [2] 8.55% | [3] -1% | [4] 4.35% | [5] -4.3% | [6] 0.65%

CC(Cl)CN1CCN(CC(C)Cl)CC1 (centres undefined)
inactive: [1] 2.95% | [2] -16.7% | [3] 34.4% | [4] 4.4% | [5] 31.9% | [6] -10.3%

OC1CN=C2c3ccccc3C(O)(c3ccc(Cl)cc3)N2C1 (centres undefined)
inactive: [1] 23.8% | [2] 22.1% | [3] 37.2% | [4] -1.9% | [5] 22.7% | [6] 37.5%

CC(C)CCCC(C)CCC1C(=O)NC(=S)NC1=O (centres undefined)
inactive: [1] 8.45% | [2] 10.2% | [3] -4.4% | [4] 1.75% | [5] -3.05% | [6] 32.1%

COc1ccc(S(=O)(=O)F)cc1N
inactive: [1] -18.6% | [2] -32.5% | [3] -21.6% | [4] 4.35% | [5] -14.3% | [6] -22.4%

[O-][n+]1c2ccccc2nc2ccccc21
inactive: [1] 62.1% | [2] 34% | [3] 26.9% | [4] -9.55% | [5] 41.2% | [6] 55.7%

Nc1ccc2c(c1)Oc1ccc(N)cc1O2
inactive: [1] -22.8% | [2] 1.2% | [3] 0.7% | [4] 15.1% | [5] -6.2% | [6] 5.15%

CCC1(N)C(=O)OCc2c1cc1n(c2=O)Cc2cc3ccccc3nc2-1 (centres undefined)
inactive: [1] 4.8% | [2] -17.5% | [3] -39.6% | [4] -7.75% | [5] -17.1% | [6] -12.3%

Cc1ccccc1-n1c(C)nc2ccccc2c1=O
inactive: [1] -29.3% | [2] -30.7% | [3] -1.35% | [4] 11.6% | [5] 1.5% | [6] -20.7%

CCOC(=O)c1ccccc1C(=O)OCC
inactive: [1] 6.25% | [2] -2.65% | [3] -9.6% | [4] 6.1% | [5] -0.05% | [6] 10.9%

[CH3][Sn]([CH3])([n]1cnc(N)nc1=O)[n]1cnc(N)nc1=O
inactive: [1] 4.75% | [2] 0% | [3] -10.3% | [4] -1.45% | [5] -2.55% | [6] -60.4%

Clc1ccc(-c2csc3cccc[n+]23)cc1
inactive: [1] 7.5% | [2] 4.35% | [3] 19.4% | [4] 24.1% | [5] 22.8% | [6] 19.3%

CN(C)c1ccc(N=Nc2ccc([As](=O)(O)O)cc2)cc1
inactive: [1] -23.1% | [2] -10.6% | [3] -11.8% | [4] -35.1% | [5] -5.15% | [6] -0.4%

O=C1NC2(CCCC2)C(=O)N1CCCN(CCCl)CCCl
inactive: [1] 2.75% | [2] 12.9% | [3] 25.1% | [4] -37.3% | [5] 7.35% | [6] 3.2%

O=C(O)c1cc([N+](=O)[O-])cc([N+](=O)[O-])c1
inactive: [1] -3% | [2] 1.3% | [3] 2.75% | [4] -34.2% | [5] -30.9% | [6] 43.2%

COC(=O)CN(C)P(=O)(N1CC1)N1CC1
inactive: [1] 13.4% | [2] 7.15% | [3] -4.1% | [4] -10.2% | [5] -2.8% | [6] -10.1%

S=[As](c1ccc(-c2ccccc2)cc1)(c1ccc(-c2ccccc2)cc1)c1ccc(-c2ccccc2)cc1
inactive: [1] -10.7% | [2] -5.55% | [3] -39.5% | [4] -19.6% | [5] -13.6% | [6] -18.2%

NC(=O)c1cc(N(CCCl)CCCl)c([N+](=O)[O-])cc1[N+](=O)[O-]
inactive: [1] 38.9% | [2] -11.1% | [3] 10.4% | [4] 14.4% | [5] 18.6% | [6] 5.5%

COC(=O)C1=C(C)NC(C)=C2C(=O)Oc3ccccc3C12 (centres undefined)
inactive: [1] 4.75% | [2] -9.65% | [3] -7.5% | [4] 6.6% | [5] -6.8% | [6] 1.4%

CCCC(OP(=S)(OCC)OCC)c1ccc(Cl)cc1 (centres undefined)
inactive: [1] -22.5% | [2] -1.5% | [3] 2.9% | [4] -32.3% | [5] 39% | [6] -1.15%

O=P(O)(O)CCc1ccccc1
inactive: [1] -3.85% | [2] 1.5% | [3] -5.2% | [4] -15.8% | [5] -2.7% | [6] 7.7%

Cc1ccc(C(=O)Nc2ccc(CP(=O)(O)O)cc2)cc1NC(=O)c1cccc(NC(=O)Nc2cccc(C(=O)Nc3cc(C(=O)Nc4ccc(CP(=O)(O)O)cc4)ccc3C)c2)c1
inactive: [1] -0.5% | [2] 0.95% | [3] 3.6% | [4] -10.3% | [5] -1.55% | [6] -9.25%

CC(=O)CCC(=O)O
inactive: [1] -7.05% | [2] 0.55% | [3] -39.2% | [4] 16.1% | [5] -7.25% | [6] -19.9%

CC(=O)C(=[N+]=[N-])C(=O)N(C)CCC#N
inactive: [1] -7.3% | [2] 6.25% | [3] 11.2% | [4] 13.7% | [5] 7.25% | [6] 20.9%

COC(C)C(O)(C(=O)OCC1=CCN2CCC(O)C12)C(C)(C)O (centres undefined)
inactive: [1] 1.25% | [2] -5.35% | [3] 21.4% | [4] 5.4% | [5] 10.1% | [6] -52.4%

CC(NC(=O)c1c(O)[nH]c(=S)[nH]c1=O)c1ccc([N+](=O)[O-])cc1 (centres undefined)
inactive: [1] 17.9% | [2] 13.8% | [3] 35.8% | [4] 19.4% | [5] 12.1% | [6] 14.6%

CN(c1ccccc1)c1nc(=[N+]2CCCC2)ss1
inactive: [1] 11.6% | [2] -1.3% | [3] -11.8% | [4] 0.9% | [5] 7.75% | [6] 24.6%

CC1(C)N=C(N)N=C(N)N1c1ccc(OCCOc2ccc(S(=O)(=O)F)cc2)cc1
inactive: [1] -11.1% | [2] -14.4% | [3] -2.05% | [4] -59.4% | [5] -10.7% | [6] -18.4%

CC1=CC(=O)C2=C(C)C[C@H](O)[C@@H]3[C@H](OC(=O)[C@H]3C)[C@@H]12
inactive: [1] -2.45% | [2] 2.95% | [3] 6.4% | [4] 17.2% | [5] 6.25% | [6] 8.85%

COc1ccccc1OC (tested in a mixture with another compound)
inactive: [1] 22.5% | [2] 16.7% | [3] 26.4% | [4] -17.4% | [5] 14.2% | [6] 16.2%

CC[C@@H](C)C(=O)O[C@H]1[C@H](O)[C@H]2[C@@H](CN3C[C@@H](C)CC[C@H]3[C@@]2(C)O)[C@@H]2C[C@]34O[C@]5(O)[C@@H](OC(=O)[C@@](C)(O)CC)CC[C@@]3(C)[C@@H]5[C@@H](OC(C)=O)[C@@H](OC(C)=O)[C@H]4[C@@]21O
inactive: [1] 11.8% | [2] -15.3% | [3] 0.75% | [4] -4.3% | [5] 8.75% | [6] 7.35%

Cn1cnnc1[N+](=O)[O-]
inactive: [1] 1.75% | [2] 5.85% | [3] -11.4% | [4] -1.1% | [5] 3.25% | [6] 15.7%

COC(=O)C1C(=O)NC2(C)CC1c1ccccc1O2 (centres undefined)
inactive: [1] -28% | [2] -11.7% | [3] -30.8% | [4] 8% | [5] -12.5% | [6] -1.45%

— PubChem BioAssay (NCI)
